High-throughput results as filed in PubChem BioAssay.
ALR H2O2 inh – blocks human ALR sulfhydryl oxidase activity; AID 485317; 290,000 tested, 3.8% active; P55789; inhibition, % (concentration not given with the values); purified ALR, DTT oxidation, H2O2 HRP-luminol luminescence;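 active means mean replicate inhibition above about 79%, with every replicate also reaching it, limit read from the data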
Target sequence (P55789 whole entry, looked up): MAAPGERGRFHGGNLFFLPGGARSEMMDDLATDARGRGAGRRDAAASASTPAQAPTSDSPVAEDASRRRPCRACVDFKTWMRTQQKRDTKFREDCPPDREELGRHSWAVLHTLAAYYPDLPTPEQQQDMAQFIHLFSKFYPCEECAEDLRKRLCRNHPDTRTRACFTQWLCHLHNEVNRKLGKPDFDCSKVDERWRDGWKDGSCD
Mot1-301 SUMO – blocks SUMOylation pathway, rescuing yeast Mot1-301 growth; S. cerevisiae Mot1-301 growth rescue, ATP luminescence, 38.5C; percent above DMSO median, 100 means doubled; growth rescue, % at 18.8 µM; 320,000 tested, 1% active;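 active means every valid replicate shows activation above 250% relative to neutral control wells; inactive means the rest, any valid replicate at or below 250%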;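 further: OY570 slx delta 5 strain wells were the positive control but not used for scaling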
HIF activator – HIF pathway transcriptional activation | U2OS HRE-luciferase reporter, luminescence; normalized: DMSO 0%, desferrioxamine 100% | activation, % at 7.5 µM (by protocol) | 300,000 tested, 0.32% active;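 active means mean activation of at least 10% of the iron chelator positive control signal, with at least half of replicates also reaching 10%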
M18AAP inhibitor – PfM18AAP enzyme inhibition. 290,000 tested, 1.2% active. recombinant PfM18AAP, H-Glu-NHMec fluorogenic cleavage. inhibition, % at 7.35 µM;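 active means inhibition above the campaign mean inhibition over all tested compounds plus 3 SD, cut at about 28% in these data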;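 further: 0% = plate median of test compound wells and 100% = 2 mM ZnCl2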
* hit, by the source's call; nt = not tested or not shown. The list is not random: actives were taken first. Their share in the collection is about 5.3%.

SMILES | ALR H2O2 inh | Mot1-301 SUMO | HIF activator | M18AAP inhibitor
CCCC1CC(C)(/C(C)=N\NC(N)=S)OC1=O (configuration not stated) | 4 | -9 | 0 | 28*
CCC(C)(C)n1nnnc1CN1CCN(c2nc3cc(OC)ccc3cc2C#N)CC1 | -3 | -8 | 0 | -6
O=C(NCCSc1c[nH]c2ccccc12)C1CC1 | 98* | 9 | 0 | -3
CCC1=NN(C(=O)CCc2ccccc2O)C(O)(C(F)(F)F)C1 (configuration not stated) | 39 | -22 | 0 | 4
COC(=O)c1ccc(/C=C(\C#N)c2ccccn2)cc1 | 2 | 177 | 3 | 1
O=C(Nc1ccc(S(=O)(=O)NC2=NCCCCC2)cc1)c1ccc(Cl)cc1Cl | nt | 3 | 0 | nt
Cc1cccc(NCCNc2cccc(C)c2)c1 | 99* | 6 | 2 | -7
N#Cc1cc2c(nc1SCc1cccnc1)CCCC2 | nt | 53 | 2 | 13
Cc1onc(-c2c(Cl)cccc2Cl)c1NC(=O)NC1CCSC1 (configuration not stated) | -1 | -4 | 0 | 1
Cc1cccc(NCc2ccc(N(C)C)cc2)n1 | 82* | -7 | 3 | 1
Cc1cc(C)n(-c2ccc(S(=O)(=O)N3CCOCC3)cc2[N+](=O)[O-])n1 | -11 | -1 | 0 | 1
CN1C(=O)CC(c2ccccc2)CC1=O | -2 | 4 | -1 | nt
Cc1ccc(-c2noc(COc3ccccc3C)n2)cc1 | -6 | nt | 3 | 0
CCN(CC)S(=O)(=O)c1ccc(C(=O)Nc2ccc(Cc3ccncc3)cc2)cc1 | nt | -10 | 0 | 0
CCOC(=O)Cc1csc(NC(=O)Cc2ccc(Cl)cc2)n1 | -1 | -9 | 0 | -4
CCOC(=O)Cc1csc(NC(=O)c2sc3nc4ccc(C)cc4cc3c2N)n1 | 99* | nt | 0 | 5
O=C(CSCc1ccc(F)cc1)N1CCN(c2ccc(F)cc2)CC1 | 98* | -6 | 1 | 1
COc1cc2c(CCNC(C)=O)c[nH]c2cc1O | 80* | 11 | 0 | nt
CCCNC(=O)CSC1=N/C(=C/c2ccc(F)cc2)C(=O)N1CC | 97* | -2 | nt | -7
Cc1sc(NC(=O)c2ccc(Cl)s2)c(C(N)=O)c1C | 2 | 23 | 3 | 5
CCC1CCCCN1CCCNC(=O)c1ccc(N2CCOCC2)c(NS(=O)(=O)c2ccc(OC)cc2)c1 (configuration not stated) | -1 | 2 | 0 | -3
O=C(Nc1nc(-c2ccc3c(c2)OCCO3)cs1)c1ccco1 | 30 | -7 | 1 | 2
O=[N+]([O-])c1ccc(S(=O)(=O)Nc2nnc(C3CCCCC3)s2)cc1 | -12 | 254 | 0 | -4
Cc1nc2ccc(S(=O)(=O)NC(C(=O)NC3CCCC3)C(C)C)cc2s1 (configuration not stated) | 96* | -8 | nt | 0
COc1ccc(NC(C)=O)cc1CNC(=O)COc1ccccc1C(=O)Nc1cccc(C)c1C | -2 | -9 | 1 | 7
SMILES | ALR H2O2 inh | Mot1-301 SUMO | HIF activator | M18AAP inhibitor
CC(=O)Cc1nsc(NC(=O)c2ccc(COc3ccccc3)o2)n1 | 98* | -5 | 0 | -6
O=C(O)c1ccc(N2N=C(c3ccccc3)CC2c2ccccc2)cc1 (configuration not stated) | 92* | 10 | -6 | -1
COc1ccc(NC(=S)Nc2cc(C)[nH]n2)cc1Cl | 1 | 3 | 2 | 7
O=C(NCCNC(=O)c1ccccc1F)c1ccccn1 | 2 | -10 | -2 | -2
O=C(c1cccc(F)c1)N1CCC(c2nc3ccccc3s2)CC1 | 100* | -6 | -1 | 10
CC(=O)Nc1cccc(NC(=O)C(=O)NCC(c2ccco2)N2CCc3ccccc3C2)c1 (configuration not stated) | 2 | 5 | 0 | nt
CCCN1CCN(CCCNC(=O)CCCn2nc(C)c3sc4ccccc4c3c2=O)CC1 | nt | 352* | -1 | -1
NC(=NCc1ccco1)NC(=O)c1ccccc1 | -2 | 13 | 1 | -6
CC(=Nc1cccc(C)c1)c1sc2ccccc2c1O | 3 | 9 | 2 | 1
CN(C)c1ccc(NC(=O)C[n+]2ccccc2)cc1 | 99* | 4 | 1 | 13
CCOC(=O)Cc1csc(NC(=O)Cc2ccc(Br)cc2)n1 | -4 | 23 | -1 | -6
O=S(=O)(Nc1ccccc1C(F)(F)F)c1ccc(-c2ccccn2)s1 | 3 | 8 | 0 | 4
CCCCn1c(SCC(=O)Nc2cccc(OC)c2)nc2ccc(N3CCOCC3)cc2c1=O | 99* | -8 | 0 | 11
COc1ccc(NC(=O)COC(=O)Cc2ccccc2[N+](=O)[O-])cc1OC | -17 | 25 | 0 | -9
